# “And” between values parts separate entries of the source, which are not always exact repeats. Equal entries are not always repeated. The panel holds about 83,000 compounds, 20% with a hit somewhere; the sample as a whole holds those more often.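 Compound tested at a single concentration for 48 hours in 96-well plates; a percent growth value below 10 was scored as active.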 Values without a mark were called inactive. The source made the active and inactive calls.
# System: OVCAR-5 ovarian
# Assay: NCI-60 one-dose screen, 48 h (100 = growth as untreated, 0 = no growth, -100 = all killed)
# Conditions: 10 µM unless noted
row,SMILES,growth
1,CS(=O)(=O)c1nsc(N)n1,97.3%
2,CCCC(=O)OCC(COC(=O)CCC)OC(=O)CCC,102%
3,Cc1ccc(C(=O)c2ccc(C)cc2)cc1,103%
4,Cc1cc2nc3ccc(=[N+](C)C)cc-3sc2cc1N,-57.5% (active) and -0.424% (active)
5,O=C1c2ccccc2C(c2ccccc2)C1c1ccccc1 (configuration not stated),101%
6,COC(=O)CCOc1ccccc1,113%
7,CC(C)(C(=O)c1cccnc1)c1cccnc1,93.5% and 94.5%
8,N#CC1c2ccccc2C=CN1C(=O)c1ccccc1 (configuration not stated),110% and 87.5%
9,OCCS,104%
10,Cc1ccc2cccc([N+](=O)[O-])c2n1,104% and 101%
11,CCN(C)c1ccccc1,115%
12,CCCC(=O)Oc1ccc(CC)cc1,102%
13,O=[N+]([O-])c1ccc(NC2CCCCC2)nc1,104% and 100%
14,O=C1C(=O)c2ccccc2C(O)=C1CC=C(Cl)Cl,35.3% and 87.2%
15,CC1=CC(=O)c2cccc(NC3=NCCO3)c21,95.2%
16,COc1ccc2nccc(Cl)c2c1,102%
17,CCc1ccc(OC(=O)CCl)cc1,107%
18,CC(=O)Oc1cc(C(C)C)c(OCCN(C)C)cc1C,92.7%

row,SMILES,growth
1,O=C(O)c1cccc(Br)c1,100% and 98.7%
2,CC1(C)CC(=O)NC1=O,94.8%
3,OCCSc1ccc(Cl)cc1,105% and 91.1%
4,COc1ccc(S(=O)(=O)c2ccc(F)cc2)cc1,99.9%
5,COc1ccccc1OCC(O)CO (configuration not stated),103%
6,Cc1ccc(NC(=S)N/C=C(\c2ccccc2)S(=O)Cc2ccccc2)c(C)c1 (configuration not stated),97%
7,O=[N+]([O-])c1ccc(NC(c2ccccc2)c2ccc3cccnc3c2O)cc1 (configuration not stated),58.9%
8,CN1C2C=CC(=O)C1C1C(=O)N(c3ccccc3)C(=O)C12 (configuration not stated),102%
9,Cc1cc(-c2ccc(N=Nc3c(C)nn(-c4ccc(S(=O)(=O)O)cc4)c3O)c(C)c2)ccc1N=Nc1ccc(O)c(C(=O)O)c1,94.4%
10,CCOCCC(=O)O,101%
11,O=c1[nH]nnc2cc(Cl)ccc12,103% and 96.5%
12,NC(=O)Cc1nc(O)cc(=O)[nH]1,109%
13,CC1OS(=O)OC1C (configuration not stated),102% and 97.6%
14,NNC(=O)Nc1ccccc1,102%
15,COC(=O)c1ccccc1Cl,106%
16,CCCCC/C(C)=N\NC(N)=S,103%
17,COCCNC(C)=O,94.9%
18,Nc1nc(-c2ccccn2)cc(-c2cc(-c3ccccn3)nc(N)n2)n1,109%

# System: OVCAR-4 ovarian
# Assay: as above
# Conditions: 10 µM unless noted
row,SMILES,growth
1,CS(=O)(=O)c1nsc(N)n1,103%
2,CCCC(=O)OCC(COC(=O)CCC)OC(=O)CCC,97.6%
3,Cc1ccc(C(=O)c2ccc(C)cc2)cc1,87.2% and 117%
4,Cc1cc2nc3ccc(=[N+](C)C)cc-3sc2cc1N,8.09% (active)
5,O=C1c2ccccc2C(c2ccccc2)C1c1ccccc1 (configuration not stated),86.1%
6,COC(=O)CCOc1ccccc1,92.8%
7,CC(C)(C(=O)c1cccnc1)c1cccnc1,110% and 118%
8,N#CC1c2ccccc2C=CN1C(=O)c1ccccc1 (configuration not stated),96.8% and 89.7%
9,OCCS,101%
10,Cc1ccc2cccc([N+](=O)[O-])c2n1,128% and 103%
11,CCN(C)c1ccccc1,109%
12,CCCC(=O)Oc1ccc(CC)cc1,97.3%
13,O=[N+]([O-])c1ccc(NC2CCCCC2)nc1,109%
14,O=C1C(=O)c2ccccc2C(O)=C1CC=C(Cl)Cl,83.9% and 84.4%
15,CC1=CC(=O)c2cccc(NC3=NCCO3)c21,95.1%
16,COc1ccc2nccc(Cl)c2c1,118%
17,CCc1ccc(OC(=O)CCl)cc1,95.6%
18,CC(=O)Oc1cc(C(C)C)c(OCCN(C)C)cc1C,111% and 114%

row,SMILES,growth
1,O=C(O)c1cccc(Br)c1,99.5% and 105%
2,CC1(C)CC(=O)NC1=O,102%
3,OCCSc1ccc(Cl)cc1,104% and 99.9%
4,COc1ccc(S(=O)(=O)c2ccc(F)cc2)cc1,100%
5,COc1ccccc1OCC(O)CO (configuration not stated),110% and 101%
6,Cc1ccc(NC(=S)N/C=C(\c2ccccc2)S(=O)Cc2ccccc2)c(C)c1 (configuration not stated),91.3%
7,O=[N+]([O-])c1ccc(NC(c2ccccc2)c2ccc3cccnc3c2O)cc1 (configuration not stated),22.2%
8,CN1C2C=CC(=O)C1C1C(=O)N(c3ccccc3)C(=O)C12 (configuration not stated),76.4%
9,Cc1cc(-c2ccc(N=Nc3c(C)nn(-c4ccc(S(=O)(=O)O)cc4)c3O)c(C)c2)ccc1N=Nc1ccc(O)c(C(=O)O)c1,106%
10,CCOCCC(=O)O,104%
11,O=c1[nH]nnc2cc(Cl)ccc12,124% and 98.8%
12,NC(=O)Cc1nc(O)cc(=O)[nH]1,113%
13,CC1OS(=O)OC1C (configuration not stated),104% and 100%
14,NNC(=O)Nc1ccccc1,104%
15,COC(=O)c1ccccc1Cl,103%
16,CCCCC/C(C)=N\NC(N)=S,67.8%
17,COCCNC(C)=O,104%
18,Nc1nc(-c2ccccn2)cc(-c2cc(-c3ccccn3)nc(N)n2)n1,105%

# — PubChem BioAssay (NCI)
